An excerpt weighted towards active compounds, which were near 21% of everything screened.
Shiga toxin inh = blocks Shiga toxin action in Vero cells. inhibition, % at 38.7 µM. AID 2315. Vero cells, Shiga toxin protein synthesis inhibition reporter. 290,000 compounds, 9.2% hits; in the data active = inhibition mostly above about 28%, no sharp cut-off; inactive = mostly below about 43%; note: 0% is about no effect
Pf growth 48h = P. falciparum growth inhibition at 48 hours (one generation) | 310,000 compounds, 5.9% hits | Potency, µM (titrated, usually from 28.7 µM), for inactives: at the highest dose activity change, negative = inhibition, most hits filed as inhibitors | P. falciparum luciferase growth in erythrocytes, 48 h; note: potency is the fitted concentration of half-maximal effect; % is set by controls: 0 for no effect and ±100 for the full control effect
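Luminescence readout; reporter = integrated firefly luciferase in P. falciparum. RBC culture at 2% hematocrit, 0.1% parasitemia final, 37 C/5% CO2; decreased signal taken as growth inhibition.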
CHX counter = affects cycloheximide protein synthesis inhibition readout, counter-screen | max response, % | cell reporter, cycloheximide protein synthesis inhibition counterscreen | 300,000 compounds, 12% hits; in the data active = max response mostly above about 13%, no sharp cut-off; inactive = mostly below about 14%; note: read at 38.3 µM for the half of the compounds with a filed dose; 0% is about no effect
NS1 inh = influenza NS1 inhibition; Potency, µM (series often up to 46.1 µM), inactives show top-dose activity, positive = more growth; 270,000 compounds, 0.4% hits; calls by dose curve; note: potency is the fitted concentration of half-maximal effect; actives are rising curves; nearly all actives have a fitted effect of over 50% in size
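In this qHTS, NS1 from influenza A is expressed in budding yeast, where it slows growth. Cells are switched from glucose to 2% galactose medium (pH 6.0, -URA), treated with compound, and growth recovery is read at OD600.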
Pf growth 96h = inhibits malaria parasite growth, 96 h | P. falciparum luciferase reporter growth, 96 h | Potency, µM (titrated, usually from 28.7 µM), inactives show at the top dose activity change, negative = inhibition, usual class: inhibitors | 320,000 compounds, 6.9% hits; note: potency is the fitted concentration of half-maximal effect; % is set by controls: 0 for no effect and ±100 for the full control effect
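Two-generation exposure (96 h) targets delayed-death phenotype. Reporter parasites carrying integrated firefly luciferase, in red cells at 2% hematocrit and 0.05% parasitemia final, kept at 37 C, 5% CO2; luminescence loss indicates inhibition.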
The depositor's hits bear a star; ? = inconclusive; . = no result given; + = active, no number; [ ] = another dose, or the depositor's remark. Unless noted, calls come from the whole dose curve; as a rule, active = well fitted inhibition curve with a large enough effect; inconclusive = small, poorly fitted or top-dose-only effect, or another doubt; inactive = no such curve, though single readings can be large or run the other way.

SMILES | Shiga toxin inh | Pf growth 48h | CHX counter | NS1 inh | Pf growth 96h
Cc1cccc(/C(N)=N/OC(=O)Cc2cccs2)c1 | 96* | 178% | 68* | 1% | 138%
CCN(CCn1cccn1)Cc1nc(Cc2cccc(F)c2)no1 | 7 | 0% | 9 | -4% | ?
CC(=O)N(CN1C(=O)CCC1=O)c1ccc(Cl)c(Cl)c1 | -11 | 8% | -3 | . | ?
COc1cccc(N2CC(C(=O)Nc3nnc(SCc4cccnc4)s3)CC2=O)c1 (centres undefined) | -10 | -11% | 4 | 2% | ?
CCOC(=O)N1CCN(C(=O)C(=O)Nc2ccc3nc4n(c(=O)c3c2)CCCCC4)CC1 | 25 | . | -5 | 9% | -32%
COc1cccc(NC(=S)NCCc2ccccn2)c1 | 39* | 26% | 27* | 7% | -21%
CCOc1ccc(/C(O)=C2/C(=O)C(=O)N(c3ncccn3)C2c2ccc(C)cc2)cc1 (centres undefined) | -1 | 2% | -1 | 4% | 36%
Cc1ccc2nc3c(cc(C(=O)NCc4ccco4)c(=N)n3Cc3ccco3)c(=O)n2c1 | -29 | 1.7µM* | -3 | -4% | -1%
Cc1onc(-c2ccccc2)c1C(=O)NNC(=S)NC(=O)c1ccc2c(c1)OCO2 | 90* | 103% | 46* | -43% | 87%
CCC(=O)N(CC)c1nc(-c2ccc(OC)cc2)cs1 | 84* | 84% | 61* | -10% | 0%
O=C(Nc1cccc(-n2cccn2)c1)C1CCCN(Cc2ccc(C#CCCO)cc2)C1 (centres undefined) | -4 | 10µM* | -4 | 5% | 36%
OC(CNCC#Cc1ccccc1)c1ccccc1 (centres undefined) | 23 | ? | -1 | 7% | -24%
CC1=C(C)C(O)N(Cc2ccccc2)C1=O (centres undefined) | -2 | 2% | 1 | 6% | ?
CN(CC(=O)Nc1ccc(Cl)c(C(F)(F)F)c1)C(=O)c1cc(-c2ccncc2)nc2ccccc12 | . | 13µM* | . | . | ?
COc1ccc([N+](=O)[O-])cc1NCc1cccnc1 | 1 | 39% | 7 | . | -21%
COc1ccc(Cc2cnc(N)nc2N)cc1OC | . | 2.4µM* | . | . | 3.8µM*
CNC(=O)c1ccc(Nc2nnc(-c3ccc(C)c(S(N)(=O)=O)c3)c3ccccc23)cc1 | -6 | 0% | -1 | -6% | 3%
CN(C)/C=N/c1ncc(C(=O)c2ccc(Cl)cc2Cl)s1 | 3 | ? | 16 | . | ?
O=c1[nH]c(Cc2ccc(F)cc2)nc2scc(-c3ccc(F)cc3)c12 | 28 | -2% | 17* | 7% | ?
c1ccc(CSCc2cn3ccsc3n2)cc1 | 12* | 64% | 39* | -45% | .
CC(C)C[C@H](NC(=O)c1[nH]cnc1C(=O)Nc1ccc(CNC(=O)OC(C)(C)C)cc1)C(=O)OC(C)(C)C | -5 | 8.3µM* | -1 | ? | 6.6µM*
NC(=O)[C@@H]1CCCN1C(=O)c1ccc2oc(CCc3ccccc3)nc2c1 | 40* | 71% | 43* | 3% | 28%
Cc1cc(C)c(C(=O)COC(=O)Cn2c(C)csc2=O)cc1C | 44* | 10% | 24* | 1% | 23%
CCn1cnc2cc(NCc3ccc(OC)cc3)ccc21 | 46 | . | 27 | -7% | 46%
O=C(O)C1CC=CCC1C(=O)Nc1ccc(Oc2ccc(Cl)cc2)cc1 (centres undefined) | 12 | 20% | 1 | 28% | 3%
SMILES | Shiga toxin inh | Pf growth 48h | CHX counter | NS1 inh | Pf growth 96h
COc1ccc([N+](=O)[O-])cc1/C=N/NC(=O)CNC(=O)C(c1ccccc1)c1ccccc1 | -22 | 25% | -1 | -3% | -2%
COc1ccc(N(CC(=O)N/N=C/c2ccccc2F)S(=O)(=O)c2ccccc2)cc1 | -6 | -30%[0.00184 µM] | -3 | 7% | ?
CCOC(=O)c1ccc(N=Cc2nc(-c3ccccc3)oc2OC(C)=O)cc1 | -4 | . | 10 | -4% | 16%
Cc1ccc(/C=C/C(=O)O)cc1S(=O)(=O)NC1CCS(=O)(=O)C1 (centres undefined) | -5 | 8% | -3 | 4% | -11%
O=C(N/N=C/c1ccccn1)c1ccc(NC(=O)c2ccc(F)cc2)cc1 | 25 | ? | 11 | 8% | -26%
O=[n+]1cc(-c2ccc(Br)cc2)n([O-])c2c1CCC2 | -12 | 3% | -3 | -1% | 179%
COc1cc(CNCCN(C)C)c(Br)cc1OC1CCCC1 | -7 | ? | -1 | 2% | ?
COC(=O)c1ccc(OCC(O)CN2CCOCC2)cc1 (centres undefined) | 21 | 0% | 5 | 5% | ?
Cc1nnc(NC(=O)CN2CCN(Cc3ccc(F)cc3Cl)CC2)s1 | -4 | 7% | -1 | 14% | -15%
NC(N)=N[C@@H]1C(O)[C@H](N=C(N)N)[C@@H](O)C(O)[C@H]1O (some centres undefined) | . | . | . | -3% | .
Cc1ccccc1N(CC(=O)N1CCOCC1)S(C)(=O)=O | 71 | ? | 9 | -4% | 8%
CCOc1ccc(C(=O)Nc2ccc(N3CCN(S(C)(=O)=O)CC3)cc2)cc1[N+](=O)[O-] | 13 | -4% | -2 | 3% | 9.3µM*
Nc1nonc1C(=O)N/N=C/c1cccc([N+](=O)[O-])c1 | + | -9% | 27* | -11% | 21%
O=C(CSc1ccc(-c2ccc(Cl)cc2)nn1)N1CCCc2ccccc21 | 26 | 8% | 13* | 2% | ?
CCOc1ccc(NC(=O)Nc2ccc3nsnc3c2)cc1 | 32 | -53% | 33* | -2% | 73%
Cc1ccc2c(c1)COc1c3ccc(C(=O)NCCO)cc3nn1-2 | 74* | 279% | 61* | -5% | 16%
Cc1ccc(CNS(=O)(=O)c2ccc3c(c2)NC(=O)CS3)cc1 | -13 | -9% | 16 | 7% | -12%
Cc1ccc(NC(=O)C2(NC(=O)c3ccccn3)CCCCC2)cc1Br | 8 | ? | 6 | -1% | ?
O=C(O)/C=C/C(=O)NCCC(c1ccccc1)c1ccccc1 | -3 | 23% | -2 | 0% | 12%
O=c1cc(CSc2nnc(Nc3ccccc3F)s2)nc2sccn12 | -5 | -20% | 10 | 2% | ?
O=C(N/N=C\c1ccc([N+](=O)[O-])o1)C1COc2ccccc2O1 (centres undefined) | 67* | ? | 22* | . | -18%
CCc1ccc(NC(=O)CSc2nc3c(c(=O)n(C)c(=O)n3C)n2C)cc1 | -6 | -3% | -4 | -39% | 10µM*
CC(=O)c1ccccc1NC(=O)COc1ccc(N(C)S(=O)(=O)c2ccc(C)c(C)c2)cc1 | . | 10µM* | . | . | 12µM*
Cc1cccc(C(=O)c2ccccc2C(=O)O)c1 | -8 | 0% | -2 | 0% | 29%
Cc1cccn2c(=O)nc(SCC(=O)N3N=C(c4cccs4)CC3c3ccc(F)cc3)nc12 (centres undefined) | . | 8.3µM* | . | . | 3.7µM*

Assay outcomes: PubChem BioAssay, National Center for Advancing Translational Sciences (NCATS)
